In PubChem BioAssay (NCATS):
Inconclusive results are not listed. Activity calls are given as the source filed them. Calls follow the shape of the dose curve; as a rule, active = well fitted inhibition curve with a large enough effect; inconclusive = small, poorly fitted or top-dose-only effect; inactive = flat fitted curve, though single readings scatter.

Key:
Experiment in all cases: Cytotoxic Profiling of Annotated Libraries Using Quantitative High-Throughput Screening (AID 1296008); also: nearly all actives have a fitted effect of over 60% in size
Settings in all cases: Five cell lines viability, CellTiter-Glo ATP luminescence, 48-72 h; max response: active compounds read low
CRL-7250 = system: CRL-7250
Procedure, shortened: (§1)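 Compounds were pin-transferred onto cells and incubated 48 or 72 hr at 37 degree Celsius, 95% humidity. CellTiter-Glo was added, plates sat 10 min at room temperature, then ATP-coupled luminescence was imaged as the viability read-out.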

HEK293 = system: HEK293
Procedure, shortened: as §1

HaCat = system: HaCat
Procedure, shortened: as §1

KB-3-1 = system: KB-3-1
Procedure, shortened: as §1

NIH3T3 = system: NIH3T3
Procedure, shortened: as §1

Measured: max response
% is scaled to controls: 0 for no effect and ±100 for the full control effect.

CCC1OC(=O)C(C)CC(C)C(=O)/C(C)=C/C(C)C(=O)/C=C/C1(C)O (stereo not given)
inactive: CRL-7250 | HEK293 -3.54% | HaCat | KB-3-1 8.38% | NIH3T3

CC[C@@H](C)[C@H](N)C(=O)N1Cc2ccccc2C1
inactive: CRL-7250 -11.3% | HEK293 -17.7% | HaCat | KB-3-1 -3.64% | NIH3T3 0.412%

CNc1nc(C)nc(N[C@H]2CCC[C@@H](C(=O)NCc3ccc(C#N)cc3C(F)(F)F)C2)n1
inactive: CRL-7250 | HEK293 -15.3% | HaCat | KB-3-1 -5.41% | NIH3T3

O=C(/C=C/c1ccc(O)cc1)OCC1OC(O)C(OC2OC(CO)C(O)C(O)C2O)C(O)C1O (stereo not given)
inactive: CRL-7250 | HEK293 -3.95% | HaCat | KB-3-1 8.27% | NIH3T3 3.74%

O=C(O)Cc1cn([C@@H]2O[C@H](CO)[C@@H](O)[C@H](O)[C@H]2O[C@@H]2O[C@H](CO)[C@@H](O)[C@H](O)[C@H]2O)c2ccccc12
inactive: CRL-7250 -3.23% | HEK293 2.13% | HaCat | KB-3-1 4.7% | NIH3T3

C/C=C/C=C/[C@@H]1O[C@](O)([C@H](CC)C(=O)NC/C=C/C=C(\C)[C@@H](OC)[C@@H](C)[C@@H]2O[C@H](/C=C/C=C/C=C(\C)C(=O)c3c(O)ccn(C)c3=O)[C@H](O)[C@@H]2O)[C@H](O)[C@H](O)C1(C)C
inactive: CRL-7250 -0.994% | HEK293 -2.35% | HaCat | KB-3-1 | NIH3T3 2.66%

Cc1nc2ccccc2c(-c2ccc3c4c(ccnc24)CCO3)c1[C@H](OC(C)(C)C)C(=O)O
inactive: CRL-7250 -8% | HEK293 4.74% | HaCat | KB-3-1 -6.3% | NIH3T3 -2.71%

O=C(O)c1ccnc2cc(-c3nc4ccccc4n3CCN3CCCCC3)sc12
inactive: CRL-7250 1.05% | HEK293 2.48% | HaCat -0.587% | KB-3-1 2.06% | NIH3T3

COC(=O)C1=COC(OC2OC(CO)C(O)C(O)C2O)C2C(COC(=O)/C=C/c3ccc(O)cc3)C(O)C(O)C12 (stereo not given)
inactive: CRL-7250 | HEK293 0.595% | HaCat | KB-3-1 | NIH3T3 -5.08%

C=CC(C)(O)CC/C=C(\C)C(=O)O[C@@H]1[C@@H](O)[C@H](OC(C)(C=C)CC/C=C(\C)C(=O)O[C@@H]2O[C@H](CO)[C@@H](O)[C@H](O)[C@H]2O)O[C@H](CO)[C@H]1OC(=O)/C(C)=C/CCC(C)(O)C=C (stereo not given in full)
inactive: CRL-7250 1.38% | HEK293 -3.95% | HaCat | KB-3-1 | NIH3T3 1.18%

NC[C@@H]1O[C@@H](O[C@@H]2[C@@H](O[C@@H]3O[C@H](CO)[C@@H](O)[C@H]3O)[C@H](O)[C@@H](N)C[C@H]2N)[C@@H](N)[C@H](O)[C@H]1O
inactive: CRL-7250 | HEK293 -4.01% | HaCat | KB-3-1 | NIH3T3

O=C(O)CCc1ccc(NCc2cccc3c2CCCN3CCOc2ccccc2)cc1F
inactive: CRL-7250 0.539% | HEK293 0.703% | HaCat | KB-3-1 2.13% | NIH3T3

C=C(COC(=O)C(C)C)C1Oc2cc(C(C)=O)ccc2C1OC(=O)C(C)C (stereo not given)
inactive: CRL-7250 -10.7% | HEK293 1.24% | HaCat | KB-3-1 4.68% | NIH3T3 0.455%

CCCCS(=O)(=O)NC(Cc1ccc(OCCCCC2CCNCC2)cc1)C(=O)O (stereo not given)
inactive: CRL-7250 -1.48% | HEK293 -14% | HaCat 4.29% | KB-3-1 0.365% | NIH3T3

C=C1CCC2C(C)(C)CC(O)CC2(C)C1CCC(C)CCOC(=O)CCC(=O)O (stereo not given)
inactive: CRL-7250 -28.7% | HEK293 -12.9% | HaCat -1.5% | KB-3-1 -6.16% | NIH3T3

C=C(C(=O)O)[C@@H]1CC[C@@]2(C)CCC[C@@](C)(O)[C@@H]2C1
inactive: CRL-7250 -2.07% | HEK293 -3.93% | HaCat | KB-3-1 5.56% | NIH3T3 1.2%
